Screening data deposited in PubChem BioAssay by National Center for Advancing Translational Sciences (NCATS).
RGS12 GoLoco inh = blocks human Gai1 binding to RGS12 GoLoco peptide, red readout; Gai1:RGS12 GoLoco peptide FP, rhodamine, 10 min; Potency, µM (doses to about 61.6 µM), usual class: inhibitors; 0.44% of 230,000 active; AID 880; active = well fitted inhibition curve with a large enough effect, not every such curve was filed as active; inactive = no such curve, though single readings can be large or run the other way; also: nearly all actives have a fitted effect of over 30% in size
Sfp PPTase inh = blocks B. subtilis Sfp PPTase activity; Q9F4F7; Biochemical Sfp PPTase activity, qHTS; Potency, µM, most hits filed as inhibitors; 3.5% of 310,000 active; AID 1490; active = well fitted curve in the direction sought with a large enough effect; inconclusive = small, poorly fitted or top-dose-only effect, or another doubt; inactive = no such curve, though single readings can be large; an effect the other way counts as inactive or inconclusive;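 also: the enzyme is Sfp with the accession as filed and its product quenches rhodamine fluorescence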
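Compounds were incubated with enzyme (final 15 nM) for 15 min at room temperature before substrate addition started the reaction. Fluorescence at 525 nm excitation, 598 nm emission was recorded immediately and after 30 minutes.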
ALDH1A1 inh = inhibitors of human aldehyde dehydrogenase 1A1; Purified ALDH1A1, NADH fluorescence, propionaldehyde substrate; Potency, µM (highest dose often 75.3 µM), most hits filed as inhibitors; 7.3% of 220,000 active; P00352
KDM4E inh = inhibitors of human JMJD2E histone demethylase. JMJD2E catalytic domain, FDH-coupled NADH fluorescence (FDH is formaldehyde dehydrogenase). Potency, µM (top dose mostly 57.1 µM), usual class: inhibitors. 1.6% of 230,000 active; also: nearly all actives have a fitted effect of over 50% in size
NPSR antag = neuropeptide S receptor (human) antagonism, cAMP | CHO-NPSR cells, cAMP TR-FRET, antagonist mode | Potency, µM (highest dose often 38.3 µM), actives largely listed as inhibitors | 1% of 220,000 active | AID 1461; active = well fitted curve in the direction sought with a large enough effect; inconclusive = small, poorly fitted or top-dose-only effect, or another doubt; inactive = no such curve, though single readings can be large; an effect the other way counts as inactive or inconclusive; also: nearly all actives have a fitted effect of over 50% in size
Target sequence (Q6W5P4 whole entry, looked up): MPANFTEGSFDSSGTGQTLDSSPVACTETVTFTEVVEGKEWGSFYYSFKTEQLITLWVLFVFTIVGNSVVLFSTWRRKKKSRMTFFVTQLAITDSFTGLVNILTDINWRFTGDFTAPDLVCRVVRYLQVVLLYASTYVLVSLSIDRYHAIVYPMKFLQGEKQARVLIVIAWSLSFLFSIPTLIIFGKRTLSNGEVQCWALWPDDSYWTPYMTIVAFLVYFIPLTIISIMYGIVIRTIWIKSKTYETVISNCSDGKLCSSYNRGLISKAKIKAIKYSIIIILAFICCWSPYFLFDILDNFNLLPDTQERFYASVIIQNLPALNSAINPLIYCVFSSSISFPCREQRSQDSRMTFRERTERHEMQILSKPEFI
Coupling enz = inhibits coupling enzyme system, counter-screen for aldolase hits; coupling enzyme system counterscreen, AmpLite Red fluorescence; AID 2472; 0.67% of 290,000 active; activity change, negative = inhibition, % at 58.2 µM, hits read low; in the data active = activity change below about -30%
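Fluorescence at 525 nm excitation and 598 nm emission measured inhibition of the coupled detection system without aldolase. Compounds (at 57.5 uM final) were preincubated 10 min at room temperature with coupling enzyme reagent before a 20 min substrate/AmpLite Red step.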
Of the large screens only hits and unclear results are named; the others gave an inactive call. Only some compounds are listed: those with a hit (about 8.5% of all), similar ones and a draw of the others. Unless noted, calls follow the shape of the dose curve; as a rule, active = well fitted inhibition curve with a large enough effect (not every such curve was filed as active); inconclusive = small, poorly fitted or top-dose-only effect, or another doubt; inactive = no such curve, though single readings can be large or run the other way.

CCOc1ccc(N2CCCn3c2nc2c3c(=O)n(CCc3ccccc3)c(=O)n2C)cc1	ALDH1A1 inh 11.2µM
Cc1ccc(CN2CCN(Cc3cc(=O)c4ccccc4[nH]3)CC2CCO)o1 (configuration not stated)	ALDH1A1 inh 17.8µM
C=CCN1C(=O)C(CC(=O)NCC)SC1=Nc1ccc(S(N)(=O)=O)cc1 (configuration not stated)	none
CCN(c1ccccc1)S(=O)(=O)c1ccc(C(=O)N(CCN(C)C)c2nc3c(F)cc(F)cc3s2)cc1	none (no result: RGS12 GoLoco inh, ALDH1A1 inh, KDM4E inh, NPSR antag)
Nc1nc(SCC(=O)Nc2cc(C(F)(F)F)ccc2N2CCOCC2)n[nH]1	ALDH1A1 inh 22µM
Nc1cc(N2CCCCC2)c([N+](=O)[O-])cc1Cl	ALDH1A1 inh 3.5µM
Cc1c(OC(C)C(=O)NCc2ccccn2)ccc2c3c(c(=O)oc12)CCCC3 (configuration not stated)	none (no result: RGS12 GoLoco inh, ALDH1A1 inh, KDM4E inh, NPSR antag, Coupling enz)
CCNC(=S)/N=C(/Nc1ccc(OC)cc1)Nc1nc(C)cc(C)n1	Sfp PPTase inh 3.2µM
COc1ccc(C(=O)NCc2nnc(SCC(=O)N3CCc4ccccc43)n2C2CCCCC2)cc1	none
CC(C)(C)NC(=O)C(c1cccs1)N(C(=O)c1csnn1)c1ccccc1F (configuration not stated)	none
COc1ccc(-c2c(C3C4C=CCC(C)C4C(=O)N3Cc3ccccc3)ccc3ccccc23)cc1 (configuration not stated)	none (no result: RGS12 GoLoco inh, ALDH1A1 inh, KDM4E inh, NPSR antag)
COc1ccc2c(CC(=O)NCc3ccc4c(c3)OCO4)coc2c1	ALDH1A1 inh 8.9µM
COc1cccc(-c2csc(NC(C)=O)n2)c1	ALDH1A1 inh 11.2µM
Cc1cc(C)n2nc(-c3ccsc3-n3c(C)ccc3C)cc2n1	Sfp PPTase inh 50µM
CC(C)(C)OC(=O)N[C@@H](Cc1ccccc1)[C@H](O)c1ccco1	none (no result: ALDH1A1 inh)
Cc1ccc(NC2(c3nnnn3-c3c(C)cccc3C)CCCCC2)cc1	NPSR antag inconclusive
COC(=O)C1C(c2ccc(N(C)C)cc2)C(C(=O)OC)S(=O)(=O)CS1(=O)=O (configuration not stated)	ALDH1A1 inh 10µM
CCOc1ccc(Br)cc1CN(CC)CC	none
O=C(NCCc1nc2ccccc2[nH]1)c1ccc([N+](=O)[O-])cc1	none
Cc1ccc(S(=O)(=O)NCCCCCC(=O)Nc2ccccc2)cc1	ALDH1A1 inh 11.2µM
CCn1c(C)nc2cc(C(=O)N/N=C/c3ccc(O)c(O)c3O)ccc21	Sfp PPTase inh 2.2µM, ALDH1A1 inh 1.4µM, Coupling enz -53
CC(/C=C1\SC(=S)N(NC(=O)c2ccc(O)cc2)C1=O)=C\c1ccccc1	Sfp PPTase inh 50.1µM, ALDH1A1 inh inconclusive
O=C(c1ccccc1[N+](=O)[O-])n1cnc2ccccc21	none
O=C(COc1ccc(S(=O)(=O)N2CCOCC2)cc1)NCCN1CCOCC1	none (no result: RGS12 GoLoco inh, ALDH1A1 inh, KDM4E inh, NPSR antag)
COc1ccc(-n2nc(C(=O)N(C)C)nc2-c2ccccc2)cc1	none (no result: RGS12 GoLoco inh, ALDH1A1 inh, KDM4E inh, NPSR antag)
CCOC(=O)c1ccccc1NC1CC(=O)N(c2ccccc2C)C1=O (configuration not stated)	Sfp PPTase inh 79µM, ALDH1A1 inh inconclusive, KDM4E inh inconclusive
Cc1ccc(NS(=O)(=O)c2ccc(CCC(=O)NCc3cccnc3)cc2)cc1	ALDH1A1 inh 8.91µM
CCOC(=O)N1CCN(C(=O)c2ccc3c(=O)n(Cc4ccc(Cl)cc4)c(=S)[nH]c3c2)CC1	ALDH1A1 inh 10µM, NPSR antag inconclusive
COc1ccc(CCN(CC(=O)NCc2ccc(F)cc2)C(=O)c2snc(C(N)=O)c2N)cc1OC	none (no result: RGS12 GoLoco inh, ALDH1A1 inh, KDM4E inh, NPSR antag)
Cc1ccc(/C=C/C(=O)N2CCCC(C(N)=O)C2)o1 (configuration not stated)	Sfp PPTase inh 18µM, ALDH1A1 inh 14µM
Cc1ccc(Nc2nc(CSc3nnnn3C)cs2)cc1	ALDH1A1 inh inconclusive
C=CCn1cccc(C(=O)Nc2cc(OC)ccc2OC)c1=O	ALDH1A1 inh inconclusive
Cc1ccc(N=Cc2cc(Cc3ccccc3Cl)cc([N+](=O)[O-])c2O)c(O)c1	Sfp PPTase inh 50µM, ALDH1A1 inh 11µM, KDM4E inh 18µM, NPSR antag inconclusive
O=C(CCCCl)NC(=S)Nc1cc(C(F)(F)F)ccc1N1CCOCC1	NPSR antag inconclusive
